Measurements reported in ChEMBL document CHEMBL3988442, “University of Dundee, Small-Polar-MMV Screening Library” (2021).

The compounds below were run against AMP-activated protein kinase, AMPK (Homo sapiens) (UniProt P54646+O43741+P54619+Q9UGJ0+Q9Y478+Q13131+Q9UGI9) (assay: AMP-dependent Kinase enzyme assay. An in vitro enzyme assay that detects ADP turnover that is directly proportional to AMPK activity. This uses naive AMPK that is activated during the assay with MK-8722). Conditions: 30 µM.
Assay type: functional
Parameters: scale not given: direction of the effect not stated beside the values

SMILES	Percent Effect
Cc1cc(CNC(=O)NCCC(=O)N2CCCc3ccccc32)no1	-5.1%
Cc1ccc(NC(=O)CN[C@H](C(N)=O)C(C)C)cc1F	-14.9%
CCOc1ccccc1-n1c(C2CC(=O)N(C)C2)n[nH]c1=O (centres undefined)	7.89%
O=C(CNC(=O)c1ccccc1F)NCc1ccccn1	0.147%
Cc1nc2c(c(NCCc3nccs3)n1)CCN(CC1CC1)CC2	6.45%
Cc1nn(C)c(C)c1-c1ccc(=O)n(C(C)C(=O)NCc2ccco2)n1 (centres undefined)	17.2%
CCCC(=O)NC1CCCN(c2cncc(Br)c2)C1 (centres undefined)	22.4%
CN1CCC(NC(=O)c2cc(Br)cc(Cl)c2O)C1=O (centres undefined)	11.8%
CC(=O)c1cnc(NCCCN2CCOCC2)nc1C	-7.41%
Cc1cc(=O)[nH]c(=O)n1Cc1ccccc1	1.77%
O=C(NCC1CCS(=O)(=O)C1)N(Cc1ccccn1)C1CC1 (centres undefined)	-6.01%
CC(=O)Nc1ccc(Oc2cc(C)nc(C3CCCNC3)c2)cc1 (centres undefined)	-6.11%
Cc1ccc(N2C[C@@H]3CN(C(=O)NC4CCCC4)C[C@]3(C(=O)O)C2)nn1	-1.71%
Cc1cc(C)c(C(=O)N2CCC3(CCCNC3)C2)cc1C (centres undefined)	7.09%
Cc1ncc(CNC(CCO)C2CCCCC2)s1 (centres undefined)	4.05%
CN(CC(O)C(F)(F)F)C(=O)Nc1cccc(Cn2cccn2)c1 (centres undefined)	-3.22%
O=C(NC1CCCN(Cc2c(F)cccc2F)C1)c1cc[nH]n1 (centres undefined)	-4.83%
Cc1ccc(C2CSCCN2CCS(C)(=O)=O)cc1 (centres undefined)	-3.45%
Cc1noc(C)c1CCCNC(=O)Nc1cccc([S+](C)[O-])c1 (centres undefined)	4.42%
O=C(CC1CCCC1)NCCS(=O)(=O)N1CCN(c2ncccn2)CC1	-1.03%

SMILES	Percent Effect
COC1CCN(c2ccc(F)cc2CN(C)CC(N)=O)CC1	5.84%
CCn1c(C2CCN(C(=O)c3ccc4sc(C)nc4c3)CC2)n[nH]c1=O	-0.0637%
Cc1n[nH]c(C)c1CCN(C)c1ccc(-c2nc(C3CC3)no2)cn1	-6.17%
CN(CCCc1cnn(C)c1)Cc1cc2n(n1)CCCNC2	-0.861%
Cc1cc(CC(=O)NC2CCCN(Cc3ccccc3)C2=O)n[nH]1 (centres undefined)	9.56%
Fc1cc(CCNc2ccc3nccn3n2)c2c(c1)COCO2	17.6%
Cc1nn(C)c2nc(N(Cc3nccs3)C3CC3)sc12	1.18%
Cc1ccc(C(CNC(=O)c2cc(=O)c3ccccc3[nH]2)N(C)C)cc1 (centres undefined)	6.26%
COc1ccc([C@@H]2CN(C(=O)CCCc3cn[nH]c3)C[C@H]2N(C)C)cc1	2.77%
COCCCC1(CO)CCCN(C(=O)c2cnc(C3CC3)nc2)C1 (centres undefined)	2.98%
Cc1csc(CCNC(=O)N2CCC(n3cccc3)CC2)n1	-3.41%
CCN(Cc1cnc(C)cn1)C1CCN(c2ccccc2)C1=O (centres undefined)	-4.52%
CO[C@H]1C[C@@H](O)C12CCN(C(=O)NCc1ccco1)CC2	-2.57%
Cc1nc(CN2CCN(c3cc(CCN)ncn3)CC2)cs1	-0.86%
N#Cc1cc(S(N)(=O)=O)ccc1N1CCN(c2ccccc2)CC1	10.8%
CCn1cnnc1CNC(=O)N1CCOC(c2ccccc2Cl)C1 (centres undefined)	0.771%
CN(CCOc1ccc(C#N)cc1)CC1CC1	22.9%
CC(C)Cc1ncc2c(n1)CN(c1cc(NCCO)nc(N)n1)C2	-165%
CCNC(=O)[C@@H]1C[C@H](N)CN1c1cc(CC)nc(N(C)C)n1	-13.7%
